Assay outcomes (PubChem)
D2 ag-1: Beta-Arrestin HTS for Positive Allosteric Modulators of the Human D2 Dopamine Receptor: Agonists. D(2) dopamine receptor (Homo sapiens), P14416. DiscoveRx PathHunter D2 beta-arrestin, luminescence, 90 min; 100% = 57 uM dopamine signal. activation, % (no concentration beside the values). 360,000 compounds, 0.084% hits; in the data active = activation above about 40%; inconclusive = between about 15% and that limit
Target sequence (P14416 whole entry, looked up): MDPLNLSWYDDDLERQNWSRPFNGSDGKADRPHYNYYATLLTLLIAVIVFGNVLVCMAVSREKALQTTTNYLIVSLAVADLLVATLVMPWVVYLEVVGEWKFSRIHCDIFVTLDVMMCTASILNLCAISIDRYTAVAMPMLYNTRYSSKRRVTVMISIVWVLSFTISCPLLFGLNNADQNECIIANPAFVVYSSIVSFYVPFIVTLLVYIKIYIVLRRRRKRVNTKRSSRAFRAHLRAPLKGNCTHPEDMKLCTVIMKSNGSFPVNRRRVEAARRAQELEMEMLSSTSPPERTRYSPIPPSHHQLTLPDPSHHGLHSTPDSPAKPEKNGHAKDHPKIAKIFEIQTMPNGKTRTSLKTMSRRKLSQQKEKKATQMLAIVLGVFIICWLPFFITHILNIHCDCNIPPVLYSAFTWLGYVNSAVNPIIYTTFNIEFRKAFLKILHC
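Agonist mode: compounds alone added to overnight-plated D2 PathHunter cells for 90 min at 37 C, with 57 uM final dopamine (EC100) defining full response. Beta-arrestin recruitment detected by chemiluminescent reagent, read after 1 h at ambient temperature.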
D2 antagonist: HTS Assay for Allosteric Antagonists of the Human D2 Dopamine Receptor: Primary Screen for Antagonists; HEK293 TREx D2 cells, calcium flux, dopamine EC80; D(2) dopamine receptor (Homo sapiens), P14416; inhibition, % at 10 µM; 340,000 compounds, 2% hits; in the data active = inhibition above about 30%; inactive = below that, where a call was filed; note: 0% is about no effect
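Cells plated overnight at 30 C with tetracycline; no-wash calcium dye, 30–90 min RT; 10 s baseline; compound pinned; 180 s read; EC80 dopamine added; another 180 s read.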
D2 PAM-1: HTS Assay for Positive Allosteric Modulators of the Human D2 Dopamine Receptor: Primary Screen for Potentiators; HEK293 T-REx D2, calcium flux, EC20 dopamine potentiation; potentiation, % at 10 µM; 340,000 compounds, 0.34% hits;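 active = potentiation over 3 SD above the plate norm, cut at about 30% in these data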; note: 0% is about no effect
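Tetracycline-induced Hek293 Trex D2 cells, force-coupled to calcium, loaded with no-wash calcium dye. Compound added with 180 s kinetic read for agonism, then EC20 dopamine and a further 180 s read for potentiation.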
B2AR arrestin: qHTS assay of beta-arrestin-biased ligands of beta2-adrenergic receptor; beta-arrestin recruitment to beta2AR, cell-based reporter; Potency, µM (top dose mostly 46.1 µM), for the others: at the highest dose activation, usual class: activators; 330,000 compounds, 0.02% hits; AID 492947, 2010; active = well fitted activation curve with a large enough effect; inconclusive = small, poorly fitted or top-dose-only effect;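 note: potency is the fitted concentration of half-maximal effect; 0% = DMSO controls and full agonism = EC100 isoproterenol or metaproterenol; nearly all actives have a fitted effect of over 65% in size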
D2 PAM-2: Beta-Arrestin HTS for Positive Allosteric Modulators of the Human D2 Dopamine Receptor: Potentiators; D(2) dopamine receptor (Homo sapiens), P14416; DiscoveRx D2 beta-arrestin cells, luminescence, 90 min; 100% = 57 uM dopamine signal; potentiation, % (test concentration not listed); 360,000 compounds, 0.23% hits; AID 624464, 2012; in the data active = potentiation above about 50%; inconclusive = mostly about 30% to 49%
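PathHunter beta-arrestin assay in DiscoveRx D2 cells. Compounds were added with an EC20 of dopamine (50 nM final) for 90 min at 37 deg C. Luminescence was read 1 h after detection reagent, with 57 uM dopamine as the EC100 control.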
D2 ag-2: HTS Assay for Allosteric Agonists of the Human D2 Dopamine Receptor: Primary Screen for Agonists; D(2) dopamine receptor (Homo sapiens), P14416; HEK293 T-REx D2 cells, calcium flux agonist mode; activation, % at 2 µM; 340,000 compounds, 0.53% hits; AID 485358, 2010;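 active = activation over 3 SD above normal in the single-dose calcium agonist read, cut at about 30% in these data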; note: 0% is about no effect
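HEK293 Trex D2 cells, tetracycline-induced, o/n 30 C 5% CO2; no-wash Ca dye, RT 30–90 min; 10-cycle baseline, 23 nl cpd added, kinetic Ca read 180 s; agonist hits = positive Ca response.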
The depositor's hits bear a star; ? = inconclusive; nt = no result shown. Only some compounds are listed: those with a hit (about 2.4% of all), similar ones and a draw of the others.

SMILES | D2 ag-1 | D2 antagonist | D2 PAM-1 | B2AR arrestin | D2 PAM-2 | D2 ag-2
COc1ccccc1CN1C(=O)[C@@H]2C(CC(N)=O)NC3(C(=O)Nc4c3ccc(Cl)c4C)[C@@H]2C1=O (some centres undefined) | -3 | 16 | 10 | 0% | -20 | 1
CC(C)CCN1CCN(Cc2ccoc2)CC1CCO (centres undefined) | -7 | 1 | -11 | -1% | -29 | 0
Cc1cnc(C(=O)Nc2ccc(S(=O)(=O)N(C(C)C)C(C)C)cc2)cn1 | 4 | 27 | 3 | -1% | -3 | 0
N#CCC(=O)Nc1ccc(C(=O)OCC(=O)NCc2ccc3c(c2)OCO3)cc1 | 0 | 44* | -6 | -1% | 9 | 0
CCN1CCN(c2ccc(S(=O)(=O)N3CCCCC3)cc2NC(=O)/C=C/c2ccc([N+](=O)[O-])cc2)CC1 | 0 | -2 | -8 | 1% | -7 | 0
CCOc1ccc(CN(C)CC(=O)Nc2ccc3c(c2)CCC3)cc1OC | -1 | 30* | -2 | 0% | -9 | 2
COc1ccccc1N1CCN(Cc2nc(N)nc(Nc3ccccc3)n2)CC1 | 0 | 34* | -24 | 0% | -14 | 8
Cc1nc(/N=C(\N)NC(=O)N2c3ccccc3Sc3ccccc32)nc2ccccc12 | 6 | -10 | -3 | 0% | 55* | 0
CC1(C)Cc2c(ccc3ccccc23)/C(=C/C(=O)N2CCCCC2)N1 | -4 | 33* | 19 | 0% | -6 | 0
O=[N+]([O-])c1cc(-c2nnc(C34CC5CC(CC(C5)C3)C4)o2)cc([N+](=O)[O-])c1 | ? | -6 | -1 | 0% | 145* | -1
CN(C)CCNC(=O)c1cccc(NS(=O)(=O)c2ccc(Cl)c(Cl)c2)c1 | -4 | 35* | -8 | 0% | -30 | 3
O=C(NC(NNc1ccc([N+](=O)[O-])cc1)(C(F)(F)F)C(F)(F)F)c1ccc(F)cc1 | 14 | 3 | 7 | 0% | 61* | 7
Cc1ccccc1NC1=C/C(=N\S(=O)(=O)c2cccs2)c2ccccc2C1=O | -3 | 6 | -4 | 0% | 1 | -1
CCCCN(C)CCNC(=O)c1nn(-c2ccc(OC)cc2)c(=O)c2c1c1ccccc1n2C | -10 | 34* | -17 | -1% | -20 | 0
COC(=O)c1cc(C(=O)OC)cc(-n2c(C)cc(C(=O)CC#N)c2C)c1 | -2 | 33* | 13 | nt | -1 | 0
CC(C)(C)c1ccc(C(O)c2ncc(-c3ccc(F)cc3)[nH]2)cc1 (centres undefined) | -6 | nt | nt | nt | -4 | nt
OCCC1CN(C2CCC2)CCN1Cc1ccc(F)c(F)c1 (centres undefined) | -4 | 18 | 1 | -3% | -29 | 0
COc1cc(-c2cc3nc(NCCc4ccc(S(N)(=O)=O)cc4)ccn3n2)cc(OC)c1OC | ? | nt | nt | nt | 19 | nt
C=C(C)[C@@H]1CC[C@]2(C(=O)O)CC[C@]3(C)[C@H](CC[C@@H]4[C@@]5(C)CC[C@H](O)C(C)(C)[C@@H]5CC[C@]43C)[C@@H]12 | 1 | 36* | 5 | -1% | 3 | 0
O=C(CSc1n[nH]c(-c2ccc(S(=O)(=O)N3CCCCC3)cc2)n1)Nc1nccs1 | 0 | 39* | 0 | 0% | -2 | 1
Cc1ccc2c(c1)-n1c(nc3ccccc3c1=O)C(Cc1ccccc1)NC2=O (centres undefined) | nt | nt | nt | 0% | nt | nt
CCNC(=S)Nc1cc2oc3ccccc3c2cc1OC | -5 | -2 | -13 | 0% | -15 | 0
Oc1ccccc1N1CCN(Cc2ncc(-c3ccccc3)o2)CC1 | -3 | 57* | -35 | 0% | -15 | 1
CCc1noc(C)c1C(=O)NNC(=O)c1nn(CC)c(=O)c2ccccc12 | -5 | 12 | -1 | 0% | 25 | -1
CCCCCn1c(Sc2ccccc2)nc2c1c(=O)[nH]c(=O)n2C | -1 | 31* | 5 | 0% | -7 | 0
SMILES | D2 ag-1 | D2 antagonist | D2 PAM-1 | B2AR arrestin | D2 PAM-2 | D2 ag-2
CN(C)CCCC1(O)c2ccccc2CCc2ccccc21 | -2 | 1 | -16 | -3% | -24 | 0
Cn1nc(-c2ccc(Cl)cc2)c2cc(C(=O)N3CCOCC3)sc21 | 1 | 31* | 10 | 0% | -3 | 0
Cc1ccc(/C=C/C(=O)Nc2ccc(S(=O)(=O)Nc3onc(C)c3C)cc2)cc1 | -5 | nt | nt | 0% | 9 | nt
O=C(CN1CCN(c2ccccn2)CC1)Nc1cccc(C(F)(F)F)c1 | 2 | 48* | -31 | 0% | -10 | 24
Cc1cc(NCc2ccccn2)n2nc(C)c(-c3ccccc3)c2n1 | -3 | 2 | -5 | -1% | -9 | 0
CC(C)c1nnc(NC(=O)CCC(=O)Nc2ccc(Cl)cc2)s1 | -2 | 41* | -27 | 0% | -37 | 0
CC(C)c1cccc(OCCN2CCCC2)c1 | 6 | 71* | -23 | 0% | -23 | 1
COc1ccc(N2CCN(CCCNC(=O)Nc3ccccc3)CC2)cc1 | -1 | -2 | 12 | 0% | -24 | 0
N#Cc1c(-c2ccco2)cc(-c2ccccn2)nc1N | 0 | -10 | 36* | 0% | -7 | 0
CCCn1c(CCl)nc2cc(S(=O)(=O)N3CCOCC3)ccc21 | -1 | nt | nt | -1% | -6 | nt
Cc1ccc(C)c(OCC(O)CN2CCC(Cc3ccccc3)CC2)c1 (centres undefined) | -7 | 47* | 0 | 0% | -16 | 0
N#CCc1ccc(OC(=O)c2cccnc2Cl)cc1 | -3 | nt | nt | nt | -1 | nt
Cc1ccc(N2CC(C(=O)N3CCC(C(=O)Nc4ccc(Br)cc4)CC3)CC2=O)cc1 (centres undefined) | 2 | 11 | 3 | 0% | -9 | 3
COc1cc(OC)c(C2=NOC(C(=O)NCc3cccnc3)C2)cc1Cl (centres undefined) | 3 | -1 | 2 | -1% | 54* | 0
O=C(NCc1ccccn1)c1cccc(S(=O)(=O)Nc2ccc(F)cc2)c1 | -1 | -5 | 10 | 0% | -13 | 0
CC1(C)CC(NCc2ccccc2)CCO1 (centres undefined) | -3 | -13 | 38* | 0% | -8 | 1
Cc1ccc(CN2CCN(/N=C/c3cccn3C)CC2)c(C)c1 | -2 | 51* | -5 | 0% | -20 | 0
CCC(=O)N1CCc2cc(S(=O)(=O)NCCC(=O)N3CCN(c4ccccc4)CC3)ccc21 | 8 | 34* | -4 | 0% | -4 | 5
CCOC(=O)c1c(NC(=O)COC(=O)c2nc(Cl)ccc2Cl)sc(C(=O)N(C)C)c1C | -2 | -4 | 4 | 0% | -14 | 1
